Most compounds without a hit are left out; they make up all but 7.3% or so of the library.
FLuc modulator: inhibits or activates purified firefly luciferase, miR-21 counter-screen | purified FLuc, Km substrates, luminescence inhibition | Potency, µM (series often up to 57.5 µM), usual class: inhibitors | 6.9% of 360,000 active; note: nearly all actives have a fitted effect of over 55% in size
Target sequence (P08659 whole entry, looked up): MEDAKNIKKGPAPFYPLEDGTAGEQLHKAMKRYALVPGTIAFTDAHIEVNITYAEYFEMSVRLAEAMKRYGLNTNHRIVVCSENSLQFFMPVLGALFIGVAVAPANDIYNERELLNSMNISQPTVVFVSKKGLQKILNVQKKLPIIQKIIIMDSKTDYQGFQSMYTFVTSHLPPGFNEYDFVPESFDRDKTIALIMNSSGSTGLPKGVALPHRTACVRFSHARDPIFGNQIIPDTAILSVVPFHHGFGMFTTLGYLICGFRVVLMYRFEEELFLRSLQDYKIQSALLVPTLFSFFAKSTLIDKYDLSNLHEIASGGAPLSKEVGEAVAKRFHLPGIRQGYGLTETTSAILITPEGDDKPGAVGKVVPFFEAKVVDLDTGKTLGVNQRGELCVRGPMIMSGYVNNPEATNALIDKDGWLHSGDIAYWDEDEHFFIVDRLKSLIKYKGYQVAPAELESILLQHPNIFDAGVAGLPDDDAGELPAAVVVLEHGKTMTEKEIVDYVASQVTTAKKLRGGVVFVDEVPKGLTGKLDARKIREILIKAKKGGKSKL
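Purified P. pyralis luciferase (10nM final) with 10uM D-luciferin and 10uM ATP (Km levels) in 50mM Tris acetate pH 7.5, 10mM Mg acetate, 0.01% Tween-20, 0.05% BSA; qHTS 6-point titration, ~60 µM downward; luminescence read.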
SMN2 splice up: increases expression of the SMN2 splice variant | HEK293 SMN2-luciferase splicing reporter, luminescence, 30-36 h | AID 1458 | 2.8% of 210,000 active | Potency, µM (series often up to 46.1 µM), actives largely listed as activators; note: nearly all actives have a fitted effect of over 55% in size
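qHTS luciferase splicing reporter: luminescence rises when SMN2 exon 7 is included in transfected HEK293 cells. Compound exposure lasted 30-36 h at 37C, with 4.5 mM final sodium butyrate as control, followed by a ONE-Glo read.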
KinaseGlo FLuc: Kinase-Glo luciferase inhibition (counter-screen); Kinase-Glo luciferase, ATP luminescence, 8 min; AID 1379; Potency, µM (top dose mostly 38.3 µM), hits mostly inhibitors; 0.28% of 200,000 active; note: nearly all actives have a fitted effect of over 60% in size
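Inhibition of Kinase-Glo luciferase light generation was assessed at 10 uM ATP in pH 7.2 imidazole buffer, with luminescence measured after eight minutes at ambient temperature.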
NPC1 promoter act: activates the NPC1 promoter; Potency, µM (series often up to 9.22 µM), usual class: activators; 2.4% of 320,000 active; Huh7 NPC1 promoter luciferase reporter, 24 h; note: nearly all actives have a fitted effect of over 60% in size
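Luminescence from an NPC1 promoter-driven luciferase reporter in stably transfected Huh7 cells was measured after 24 h compound treatment at 37 °C, followed by 10 min ambient incubation with luciferase detection reagent.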
Rab9 prom act: activators of Rab9 promoter; Huh7 Rab9 promoter-luciferase reporter, luminescence, 24 h; Potency, µM (titrated, usually from 9.22 µM), hits mostly activators; 2.8% of 320,000 active; note: nearly all actives have a fitted effect of over 60% in size
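Measured in stably transfected Huh7 cells bearing a Rab9 promoter–luciferase construct: 24 h compound treatment at 37 °C, followed by luminescence detection.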
A number is an active result; [ ] = dose if it differs, or a comment. Calls come from the whole dose curve; as a rule, active = well fitted curve in the direction sought with a large enough effect; inconclusive = small, poorly fitted or top-dose-only effect, or another doubt; inactive = no such curve, though single readings can be large; an effect the other way counts as inactive or inconclusive.

`Cc1ccc2nc(COc3cccc(NC(=O)COc4ccccc4F)c3)cc(=O)n2c1` gave FLuc modulator inactive.
Screening COc1cc(-c2noc(-c3cc(C)[nH]n3)n2)cc(OC)c1OC returned FLuc modulator inactive.
CC(C)(C)CC(=O)O/N=C(\N)c1ccncc1 was read as FLuc modulator inconclusive, SMN2 splice up inactive, KinaseGlo FLuc inactive, NPC1 promoter act inactive and Rab9 prom act inactive.
For c1ccc(CNc2ccnc(-c3ccc4c(c3)OCO4)n2)cc1 the results were SMN2 splice up 12.6µM and KinaseGlo FLuc inactive.
`Cc1ccc(NC(=O)c2oc3ccccc3c2C)nc1` gave FLuc modulator 12µM, NPC1 promoter act 3.55µM and Rab9 prom act 3.16µM.
For CC1CCCCN1Cc1c(O)ccc2c(=O)c(-c3nc4ccccc4s3)c(N)oc12 (stereo unspecified) the results were FLuc modulator 12µM, SMN2 splice up inactive, KinaseGlo FLuc inactive, NPC1 promoter act inactive and Rab9 prom act inactive.
`Cc1oc(-c2ccc(C(=O)NCCC(C)C)cc2)nc1CS(=O)(=O)c1ccccc1` gave FLuc modulator inactive.
CCc1nc2oc3cc(OC)ccc3c(=O)c2c(=O)n1Cc1ccccc1 was read as FLuc modulator inactive, SMN2 splice up inactive, KinaseGlo FLuc inactive, NPC1 promoter act inactive and Rab9 prom act inactive.
Screening CCOC(=O)c1sc(=NC(=O)c2cccc(C)c2)n(C)c1C returned FLuc modulator inconclusive, SMN2 splice up 10µM, KinaseGlo FLuc inactive, NPC1 promoter act inconclusive and Rab9 prom act 2µM.
Screening Cc1ccc(NC(=O)c2cc(-c3ccco3)on2)cc1C returned FLuc modulator 2.69µM, SMN2 splice up inactive, KinaseGlo FLuc inactive, NPC1 promoter act inactive and Rab9 prom act inactive.
Nc1nn(-c2ccccc2)nc1C(=O)OCc1ccccc1F was read as FLuc modulator 16.9µM, SMN2 splice up inactive, KinaseGlo FLuc inactive, NPC1 promoter act inactive and Rab9 prom act inactive.
For CCOC(=O)c1c(C)oc2ncnc(N3CCN(c4ccccc4F)CC3)c12 the results were FLuc modulator inactive.
Screening Nc1ccc(C(=O)N/N=C/c2cn(Cc3ccccc3F)c3ccccc23)cc1 returned FLuc modulator 23.9µM, NPC1 promoter act inactive and Rab9 prom act inactive.
O=C(CSc1nc2c([nH]c3ccccc32)c(=O)n1-c1cccc(C(F)(F)F)c1)N1CCCC1 was read as FLuc modulator inactive.
`Cc1ccc2scc(N3CCN(c4ccc(F)cc4)CC3)c(=O)c2c1` gave FLuc modulator inactive.
COc1ccc(-c2ccc(SCC(=O)N3CC(=O)Nc4ccccc43)nn2)cc1 was read as FLuc modulator 3µM, NPC1 promoter act inactive and Rab9 prom act inactive.
COC(=O)c1c(-c2ccccc2)csc1NC1=NS(=O)(=O)c2ccccc21 was read as FLuc modulator 0.6µM, SMN2 splice up 0.56µM, KinaseGlo FLuc inactive, NPC1 promoter act inactive and Rab9 prom act 2.5µM.
Screening N=C1S/C(=C\c2ccc(-c3cccc(Cl)c3)o2)C(=O)N1c1nccs1 returned FLuc modulator inactive, SMN2 splice up inactive, KinaseGlo FLuc inactive, NPC1 promoter act inactive and Rab9 prom act inactive.
`COc1ccc(CCn2c(=O)c3cccnc3n(CC(=O)Nc3c(C)cc(C)cc3C)c2=O)cc1OC` gave FLuc modulator inactive and SMN2 splice up inactive.
Brc1ccc(-c2cn3cc(Cc4ccccc4)sc3n2)cc1 was read as FLuc modulator 0.34µM and SMN2 splice up inactive.
COc1ccc(C(=O)Nc2cc(Cl)ccc2OC(=O)c2ccc(OC)cc2)cc1 was read as FLuc modulator inconclusive, SMN2 splice up inactive, KinaseGlo FLuc inactive, NPC1 promoter act 3.5µM and Rab9 prom act inconclusive.
CCn1nc(NS(=O)(=O)c2ccc([N+](=O)[O-])cc2)c2cc3ccc(C)cc3nc21 was read as FLuc modulator inconclusive, NPC1 promoter act inactive and Rab9 prom act inactive.
`COc1ccc(-c2nc3ccccc3c(=O)[nH]2)cc1` gave FLuc modulator 3.4µM, NPC1 promoter act 1.4µM and Rab9 prom act 0.71µM.
For O=C(NNc1nc2c(F)cccc2s1)c1ccc(F)cc1 the results were FLuc modulator inactive, SMN2 splice up inactive, KinaseGlo FLuc inactive, NPC1 promoter act inactive and Rab9 prom act inactive.
O=C(Nc1cccn(Cc2c(Cl)cccc2Cl)c1=O)c1c(Cl)cccc1Cl was read as FLuc modulator inactive, SMN2 splice up inactive, KinaseGlo FLuc inactive, NPC1 promoter act inactive and Rab9 prom act inactive.
`C=CCN(C(=O)Cc1cccs1)c1nc(-c2ccc(S(C)(=O)=O)cc2)cs1` gave FLuc modulator 16.9µM, NPC1 promoter act inconclusive and Rab9 prom act inconclusive.
`O=C(N/N=C/c1ccccc1C(=O)O)c1ccc(COc2cccc3cccnc23)cc1` gave FLuc modulator inconclusive, SMN2 splice up inactive, KinaseGlo FLuc inactive, NPC1 promoter act inactive and Rab9 prom act inactive.
`O=C(Cn1nc2c(cc1=O)CCCC2)NCc1ccccc1Cl` gave FLuc modulator inactive.
O=C(/C=C/c1ccc(Cl)cc1Cl)NC(=S)Nc1ccccn1 was read as FLuc modulator inconclusive, SMN2 splice up inactive, KinaseGlo FLuc inactive, NPC1 promoter act 1.1µM and Rab9 prom act 0.89µM.
For FC(F)Sc1ccc(Nc2ncnc3nc[nH]c23)cc1 the results were FLuc modulator inconclusive, SMN2 splice up 11.2µM, KinaseGlo FLuc inactive, NPC1 promoter act inconclusive and Rab9 prom act inconclusive.
COC(=O)c1sccc1S(=O)(=O)N(CC(=O)NCc1ccccc1)c1ccccc1 was read as FLuc modulator inactive.
For Cc1cc(C)cc(N=Cc2c(O)c3ccccc3oc2=O)c1 the results were FLuc modulator inactive, SMN2 splice up inactive, KinaseGlo FLuc inactive, NPC1 promoter act inactive and Rab9 prom act inactive.
`Cc1cccnc1NC(=O)Nc1ccc(F)cc1` gave FLuc modulator inconclusive, SMN2 splice up inactive, KinaseGlo FLuc inactive, NPC1 promoter act inconclusive and Rab9 prom act inconclusive.
For Brc1cccc(-c2nnco2)c1 the results were FLuc modulator inactive, SMN2 splice up inactive, KinaseGlo FLuc inactive, NPC1 promoter act inactive and Rab9 prom act inactive.
For O=C(NCc1ccc(Cl)cc1)c1cnc(N2CCCCC2)c2ccccc12 the results were FLuc modulator inactive.
`Cc1ccc2nc(C(F)C(F)(F)F)[nH]c2c1` (stereo unspecified) gave FLuc modulator 19µM, KinaseGlo FLuc inactive, NPC1 promoter act inactive and Rab9 prom act inactive.
For O=C(CSc1ncc(S(=O)(=O)c2ccc(Br)cc2)c(=O)[nH]1)NCc1ccccc1Cl the results were FLuc modulator 9.53µM and SMN2 splice up inactive.
`Cc1cc(NS(=O)(=O)c2ccc(NC(=O)COc3ccc(Cl)cc3)cc2)nc(C)n1` gave FLuc modulator inconclusive and SMN2 splice up inactive.
`O=C(CSc1nnc(NC(=O)NC2CCCCC2)s1)Nc1ccccc1F` gave FLuc modulator 3µM.
`Cc1ccccc1OCCCn1c(=O)sc2ccccc21` gave FLuc modulator 9.53µM, SMN2 splice up 17.8µM, KinaseGlo FLuc inactive, NPC1 promoter act inconclusive and Rab9 prom act inconclusive.

Screening results: PubChem, National Center for Advancing Translational Sciences (NCATS)
